# Values without a mark were called inactive. For part of these data: Results with a measured potency or affinity are listed apart. The list shows a part of the results. The source made the active and inactive calls.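 How the source made its calls, unless noted: active means primary screen inhibitor hit that blocks the TRPC4 channel at some tested dose, yielding a dose curve; inactive means the rest.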
# Key:
# [1] = system: TRPC4 beta (transient receptor potential cation channel C4), mouse; experiment: TRPC4 cation channel opening, retest – cell-based, Fluo4 calcium, HEK293 TRPC4beta/mu-opioid, duplicates, 10 µM, confirmation (AID 2426;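 active means fluorescence ratio normalized to control raised more than 50% in primary screen plus both repeat runs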); conditions: Fluo4 calcium fluorescence, at 10 µM; stronger effect = higher value
# [2] = system: transient receptor potential cation channel C4 beta (TRPC4), mouse; experiment: TRPC4 cation channel opening, second retest – cell-based, second round, Fluo4, HEK293 TRPC4beta/mu-opioid, 1 µM, confirmation (AID 2461;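 active means primary screen active and over 50% activation in each of two duplicate runs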); conditions: Fluo4 calcium fluorescence, at 1 µM; stronger effect = higher value
# [3] = system: TRPC4 (transient receptor potential cation channel C4 beta), mouse; experiment: potentiation of DAMGO EC20 TRPC4 response – cell-based, second round, Fluo-4, HEK293 TRPC4beta/mu-opioid, 1 µM, confirmation (AID 2554;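 active means primary screen hit whose fluorescence ratio, in both repeats, exceeds the weak agonist control mean by 3 SD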); conditions: DAMGO EC20, Fluo-4 calcium flux, at 1 µM; stronger effect = higher value
# [4] = system: TRPC4 beta (transient receptor potential cation channel C4), mouse; experiment: potentiation of DAMGO EC20 TRPC4 response – cell-based, Fluo-4, HEK293 TRPC4beta/mu-opioid, confirmation (AID 2555;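 active means primary screen hit whose calcium fluorescence ratio, in both repeats, exceeds the weak agonist control mean by 3 SD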); conditions: DAMGO EC20, Fluo-4 calcium flux, at 10 µM; stronger effect = higher value
# [5] = target: Short transient receptor potential channel 4 (Mus musculus) (UniProt Q9QUQ5); experiment: blockers of DAMGO-evoked TRPC4 calcium flux – cell-based, Fluo4, HEK293 TRPC4beta/mu-opioid, confirmation (AID 2636;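 active means calcium signal cut by more than 3 SD below the full-agonist control yet still positive, in both repeats and the earlier primary screen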); conditions: at 10 µM; stronger effect = higher value
# Sequence of Short transient receptor potential channel 4 (Mus musculus) (Q9QUQ5 whole entry, looked up): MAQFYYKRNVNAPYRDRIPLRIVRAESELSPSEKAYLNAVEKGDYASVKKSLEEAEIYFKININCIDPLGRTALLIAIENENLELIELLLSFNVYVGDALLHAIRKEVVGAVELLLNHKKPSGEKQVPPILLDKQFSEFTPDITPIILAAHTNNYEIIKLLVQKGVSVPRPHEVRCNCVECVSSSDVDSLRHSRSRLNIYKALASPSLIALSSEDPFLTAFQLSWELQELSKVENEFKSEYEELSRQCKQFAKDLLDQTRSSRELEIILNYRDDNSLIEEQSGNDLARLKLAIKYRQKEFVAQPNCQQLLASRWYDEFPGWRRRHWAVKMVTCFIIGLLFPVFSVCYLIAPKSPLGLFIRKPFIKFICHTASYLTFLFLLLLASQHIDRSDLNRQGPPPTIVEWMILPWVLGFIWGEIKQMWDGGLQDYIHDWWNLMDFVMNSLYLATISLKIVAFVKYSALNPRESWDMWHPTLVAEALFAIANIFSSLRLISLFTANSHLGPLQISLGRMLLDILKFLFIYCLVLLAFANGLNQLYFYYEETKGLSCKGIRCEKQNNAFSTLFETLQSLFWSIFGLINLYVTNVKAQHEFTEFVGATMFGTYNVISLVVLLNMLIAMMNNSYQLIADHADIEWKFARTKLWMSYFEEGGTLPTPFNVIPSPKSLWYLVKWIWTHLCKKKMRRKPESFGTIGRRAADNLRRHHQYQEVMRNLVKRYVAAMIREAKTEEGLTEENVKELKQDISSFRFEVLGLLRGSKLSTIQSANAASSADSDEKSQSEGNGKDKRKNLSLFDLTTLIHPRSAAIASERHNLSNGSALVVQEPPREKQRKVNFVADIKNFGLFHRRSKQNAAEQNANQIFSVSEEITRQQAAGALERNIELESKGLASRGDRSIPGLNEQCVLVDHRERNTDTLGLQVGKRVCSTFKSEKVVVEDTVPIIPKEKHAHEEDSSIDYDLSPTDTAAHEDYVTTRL
# [6] = target: Short transient receptor potential channel 4 (Mus musculus) (UniProt Q9QUQ5); experiment: blockers of DAMGO-evoked TRPC4 calcium flux – cell-based, second round, Fluo4, HEK293 TRPC4beta/mu-opioid, 1 µM, confirmation (AID 2637;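 active means calcium signal ratio cut to more than 3 SD under the fully stimulated control mean yet still positive, in both repeats and the primary screen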); conditions: at 1 µM; stronger effect = higher value
# [7] = target: Short transient receptor potential channel 4 (Mus musculus) (UniProt Q9QUQ5); experiment: calcium entry via TRPC4 opening agents – cell-based, HEK293 TRPC4/mu-opioid, Fluo-4 calcium, dose response (AID 434937;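 active means primary screen activator hit with a dose response curve and TRPC4 channel activation at any tested dose; inactive means no activation, no dose response, or not a primary hit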)
# [8] = target: Short transient receptor potential channel 4 (Mus musculus) (UniProt Q9QUQ5); experiment: potentiation of DAMGO-evoked TRPC4 calcium signal – cell-based, HEK293 TRPC4/mu-opioid, Fluo-4 calcium, EC20 DAMGO, dose response (AID 434941;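 active means earlier screen potentiator hit that boosts the TRPC4 ion channel at some dose, with a dose response; inactive means no potentiation, no dose response, or not a prior hit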;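 further: calcium entry triggered by an EC20 dose of DAMGO at the co-expressed mu-opioid receptor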)
# [9] = target: Short transient receptor potential channel 4 (Mus musculus) (UniProt Q9QUQ5); experiment: block of DAMGO-driven TRPC4 calcium entry – cell-based, HEK293 TRPC4/mu-opioid, Fluo-4 calcium, dose response (AID 434942)
# [10] = target: Short transient receptor potential channel 6 (Mus musculus) (UniProt Q61143); experiment: TRPC6 blockade by TRPC4 inhibitor hits – cell-based, HEK293, membrane potential dye, duplicate, selectivity assay for TRPC4 inhibitor project, confirmation (AID 434948;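 active means active in primary screen and both duplicates, each dropping signal beyond three positive-control SD with fluorescence still positive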); conditions: HEK293 TRPC6, membrane potential dye fluorescence, at 10 µM, stimulated with maximal-effect acetylcholine; stronger effect = higher value
# Sequence of Short transient receptor potential channel 6 (Mus musculus) (Q61143 whole entry, looked up): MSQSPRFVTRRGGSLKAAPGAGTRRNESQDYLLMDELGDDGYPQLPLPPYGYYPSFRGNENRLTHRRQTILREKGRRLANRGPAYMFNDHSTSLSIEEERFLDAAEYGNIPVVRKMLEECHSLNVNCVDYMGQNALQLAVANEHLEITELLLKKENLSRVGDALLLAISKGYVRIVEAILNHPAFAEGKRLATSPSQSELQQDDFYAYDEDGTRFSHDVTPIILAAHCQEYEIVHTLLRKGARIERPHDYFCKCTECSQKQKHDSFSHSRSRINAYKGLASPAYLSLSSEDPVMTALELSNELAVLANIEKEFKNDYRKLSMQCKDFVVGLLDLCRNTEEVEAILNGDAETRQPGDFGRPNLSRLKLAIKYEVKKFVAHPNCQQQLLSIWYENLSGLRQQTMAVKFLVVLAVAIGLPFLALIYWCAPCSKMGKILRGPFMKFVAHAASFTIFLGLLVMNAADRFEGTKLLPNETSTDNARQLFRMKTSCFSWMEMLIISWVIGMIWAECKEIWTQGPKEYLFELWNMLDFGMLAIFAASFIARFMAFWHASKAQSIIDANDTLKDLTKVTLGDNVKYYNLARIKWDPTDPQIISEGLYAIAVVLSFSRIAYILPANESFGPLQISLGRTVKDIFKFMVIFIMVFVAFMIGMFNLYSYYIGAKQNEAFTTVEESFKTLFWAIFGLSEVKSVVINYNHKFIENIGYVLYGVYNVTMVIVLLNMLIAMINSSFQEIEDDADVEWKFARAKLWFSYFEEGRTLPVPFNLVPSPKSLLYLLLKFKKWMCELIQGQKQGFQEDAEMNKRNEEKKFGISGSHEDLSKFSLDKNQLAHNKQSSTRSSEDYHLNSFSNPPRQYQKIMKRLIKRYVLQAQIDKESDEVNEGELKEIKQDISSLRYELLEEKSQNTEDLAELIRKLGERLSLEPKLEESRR
# [11] = target: Short transient receptor potential channel 6 (Mus musculus) (UniProt Q61143); experiment: TRPC6 opening by TRPC4 activator hits – cell-based, HEK293, membrane potential dye, duplicate, selectivity assay for TRPC4 activator project, confirmation (AID 434950;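 active means membrane potential signal rise above negative control mean plus 3 SD in both duplicates, also active in the earlier TRPC4 screen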); conditions: HEK293 TRPC6, membrane potential fluorescence, at 10 µM; activation: stronger effect = higher value; outcome: activation
# [12] = target: Short transient receptor potential channel 6 (Mus musculus) (UniProt Q61143); experiment: positive modulators of mouse TRPC6 channel – HEK293 cells, membrane potential dye, duplicate, selectivity assay for TRPC4 potentiator project, confirmation (AID 434952;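 active means compound raising the membrane signal above positive-control mean plus 3 SD in both repeats, and a primary screen hit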); conditions: HEK293 TRPC6, membrane potential dye fluorescence, at 10 µM, maximal acetylcholine added after compound; stronger effect = higher value
# [13] = target: Short transient receptor potential channel 4 (Mus musculus) (UniProt Q9QUQ5); experiment: calcium flux activators in TRPC4/5HT1a cells, counter-screen for TRPC4 activator project, cell-based, second counter screen, HEK293 TRPC4/5HT1a, Fluo-4 (AID 434977;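 active means calcium signal rise above buffer-control mean plus 5 SD in both duplicates, and also a hit in the primary screen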;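 on activation: plate controls were assay buffer for no effect and maximal serotonin response for full effect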); conditions: Fluo-4 calcium flux, at 10 µM; stronger effect = higher value
# [14] = serotonin-gated TRPC4 signal block – cell-based, second counter screen, HEK293 TRPC4/5HT1a, Fluo-4, counter-screen for TRPC4 inhibitor project, confirmation (AID 434978;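 active means primary screen active whose calcium signal fell more than 3 SD beyond the full-serotonin control mean in both duplicate plates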;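 further: serotonin given first at submaximal then at maximal dose after compound preincubation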); conditions: Fluo-4 calcium flux, at 10 µM, serotonin added to trigger calcium flux; stronger effect = higher value
# [15] = system: TRPC4 (mouse), co-expressed with 5HT1a in HEK293; experiment: enhancement of serotonin-evoked TRPC4 response – cell-based, second counter screen, HEK293 TRPC4/5HT1a, Fluo-4, counter-screen for TRPC4 potentiator project, confirmation (AID 434979;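 active means signal rise over 3 SD above mean of control wells given weak agonist, in both repeats and first screen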); conditions: Fluo-4 calcium flux, at 10 µM, serotonin added at its EC20 dose; stronger effect = higher value
# [16] = nonspecific calcium rise without TRPC4 – cell-based, HEK293 mu-opioid receptor line, counter-screen for TRPC4 activator project, confirmation (AID 449723;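 active means hit in primary screen, with calcium signal over 5 SD above buffer well mean in both duplicates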;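 further: counter screen cells carry the mu-opioid receptor alone and lack TRPC4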); conditions: HEK293 mu-opioid cells, Fluo-4 calcium fluorescence, at 10 µM; stronger effect = higher value
# [17] = nonspecific potentiation of DAMGO calcium response – cell-based, HEK293 mu-opioid receptor line, counter-screen for TRPC4 allosteric potentiator project, confirmation (AID 449724;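 active means calcium signal rise more than 3 SD above the low-dose agonist control mean, in both duplicate plates and the primary screen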); conditions: HEK293 mu-opioid receptor cells, Fluo-4 calcium flux, at 10 µM, compound added before EC20 DAMGO stimulus; stronger effect = higher value
# [18] = parental CHO-K1 cell activation, no KCNQ2 – FluxOR thallium flux, duplicate, counter-screen for KCNQ2 potentiator project, confirmation (AID 2282;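 active means signal rise of at least 3 SD above the untreated control mean, in both duplicate wells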;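 further: counter screen of KCNQ2 potentiator hits so any rise reflects channel-independent effects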); conditions: parental CHO-K1 cells, FluxOR thallium flux fluorescence; at 10 µM; stronger effect = higher value; zero = vehicle mean+3SD, 100% = vehicle-minus-blank window
# [19] = target: Potassium voltage-gated channel subfamily KQT member 1 (Homo sapiens) (UniProt P51787); experiment: KCNQ1 activation in stable CHO cells – cell-based, FluxOR thallium flux, selectivity assay for KCNQ2 potentiator project, confirmation (AID 2283;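 active means fluorescence ratio rise of at least 3 SD of vehicle wells above their mean, in both replicate wells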;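 further: 0% = vehicle mean plus 3 SD and 100% = vehicle minus unstimulated blank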); conditions: FluxOR thallium flux fluorescence, at 10 µM, stronger effect = higher value, beyond 3SD, as % of vehicle-control signal
# Sequence of Potassium voltage-gated channel subfamily KQT member 1 (Homo sapiens) (P51787 whole entry, looked up): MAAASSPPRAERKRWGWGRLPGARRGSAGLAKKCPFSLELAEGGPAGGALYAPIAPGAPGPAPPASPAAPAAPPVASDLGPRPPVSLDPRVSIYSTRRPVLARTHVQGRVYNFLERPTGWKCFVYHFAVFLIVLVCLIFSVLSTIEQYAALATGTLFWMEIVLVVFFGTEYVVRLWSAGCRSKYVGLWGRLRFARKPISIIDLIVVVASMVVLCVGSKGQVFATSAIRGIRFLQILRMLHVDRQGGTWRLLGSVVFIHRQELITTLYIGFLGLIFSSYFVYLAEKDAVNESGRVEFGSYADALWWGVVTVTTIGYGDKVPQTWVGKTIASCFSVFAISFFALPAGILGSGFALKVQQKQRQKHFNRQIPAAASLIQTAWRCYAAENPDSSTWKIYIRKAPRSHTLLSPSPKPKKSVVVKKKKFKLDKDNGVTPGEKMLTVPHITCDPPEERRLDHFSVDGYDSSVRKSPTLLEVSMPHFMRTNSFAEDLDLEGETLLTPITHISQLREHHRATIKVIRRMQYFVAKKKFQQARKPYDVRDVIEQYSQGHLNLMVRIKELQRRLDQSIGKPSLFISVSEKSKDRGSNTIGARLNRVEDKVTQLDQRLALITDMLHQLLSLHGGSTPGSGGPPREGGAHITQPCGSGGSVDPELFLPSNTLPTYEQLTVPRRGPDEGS
# [20] = target: Potassium voltage-gated channel subfamily KQT member 2 (Rattus norvegicus) (UniProt O88943); experiment: KCNQ2 potassium channel activity enhancers – cell-based, CHO, FluxOR thallium flux, duplicate, confirmation (AID 2287;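 active means fluorescence ratio rising 3 SD or more over the vehicle control mean in both replicates, plus primary screen hit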;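 further: peak minus minimum thallium fluorescence divided by baseline after K/Tl stimulus; 0% = vehicle mean plus 3 SD and 100% = vehicle minus unstimulated blank difference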); conditions: CHO-KCNQ2 cells, FluxOR thallium flux fluorescence; at 10 µM; stronger effect = higher value
# Sequence of Potassium voltage-gated channel subfamily KQT member 2 (Rattus norvegicus) (O88943 whole entry, looked up): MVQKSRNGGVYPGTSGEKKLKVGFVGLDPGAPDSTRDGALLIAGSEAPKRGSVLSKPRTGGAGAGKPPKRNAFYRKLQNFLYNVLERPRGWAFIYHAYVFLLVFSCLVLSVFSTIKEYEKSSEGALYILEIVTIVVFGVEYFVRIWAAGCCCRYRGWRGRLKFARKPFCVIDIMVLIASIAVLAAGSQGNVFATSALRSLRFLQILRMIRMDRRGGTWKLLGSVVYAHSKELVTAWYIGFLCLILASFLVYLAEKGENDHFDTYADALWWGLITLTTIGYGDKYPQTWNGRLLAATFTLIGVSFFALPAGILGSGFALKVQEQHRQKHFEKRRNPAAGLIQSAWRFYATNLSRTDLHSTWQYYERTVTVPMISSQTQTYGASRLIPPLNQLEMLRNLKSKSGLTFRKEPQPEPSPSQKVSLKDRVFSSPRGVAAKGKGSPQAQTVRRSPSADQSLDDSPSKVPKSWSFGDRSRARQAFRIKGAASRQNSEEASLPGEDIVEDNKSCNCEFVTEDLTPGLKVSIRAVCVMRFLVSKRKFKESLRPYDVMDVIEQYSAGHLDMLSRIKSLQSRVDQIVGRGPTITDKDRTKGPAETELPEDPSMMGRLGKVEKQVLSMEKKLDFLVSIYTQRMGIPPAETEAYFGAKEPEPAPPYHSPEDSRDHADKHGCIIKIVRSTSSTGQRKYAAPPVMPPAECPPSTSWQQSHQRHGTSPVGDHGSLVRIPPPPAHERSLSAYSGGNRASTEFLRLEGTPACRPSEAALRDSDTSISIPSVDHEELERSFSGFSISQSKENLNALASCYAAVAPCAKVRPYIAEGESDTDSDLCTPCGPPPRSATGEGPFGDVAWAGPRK
smiles,measurement,setting,value
CCOC(=O)c1cn(Cc2ccccc2)c(C(=O)OC(C)(C)C)c1O,outcome,[1],inactive
same,outcome,[2],inactive
same,outcome,[3],inactive
same,outcome,[4],inactive
same,outcome,[5],inactive
same,outcome,[6],inactive
same,outcome,[7],inactive
same,outcome,[8],inactive
same,outcome,[9],inactive
same,outcome,[10],inactive
same,outcome,[11],inactive
same,outcome,[12],inactive
same,activation,[13],54.1% (active)
same,outcome,[14],inactive
same,outcome,[15],inactive
same,activation,[16],21.1% (active)
same,outcome,[17],inactive
Oc1c(Cl)cc(Cl)c(Cl)c1Cc1c(O)c(Cl)cc(Cl)c1Cl,activity increase over 3SD of controls,[18],45% (active)
same,activation over 3SD threshold,[19],-3.6%
same,"potentiation, less the hit threshold",[20],112% (active)
Cc1ccc(Cn2c(=N)c(C(=O)NCCN3CCOCC3)cc3c(=O)n4ccccc4nc32)cc1,outcome,[1],inactive
same,outcome,[2],inactive
same,outcome,[3],inactive
same,potentiation,[4],31% (active)
same,outcome,[5],inactive
same,outcome,[6],inactive
same,outcome,[7],inactive
same,outcome,[8],inactive
same,outcome,[9],inactive
same,outcome,[10],inactive
same,outcome,[11],inactive
same,outcome,[12],inactive
same,outcome,[13],inactive
same,outcome,[14],inactive
same,outcome,[15],inactive
same,outcome,[16],inactive
same,outcome,[17],inactive
CC(C)CCNC(=O)CCC(=O)NNc1nc2ccccc2c2nc(-c3ccccc3)nn12,outcome,[1],inactive
same,outcome,[2],inactive
same,outcome,[3],inactive
same,outcome,[4],inactive
same,outcome,[5],inactive
same,outcome,[6],inactive
same,outcome,[7],inactive
same,outcome,[8],inactive
same,outcome,[9],inactive
same,outcome,[10],inactive
same,outcome,[11],inactive
same,outcome,[12],inactive
same,outcome,[13],inactive
same,outcome,[14],inactive
same,potentiation,[15],70.8% (active)
same,outcome,[16],inactive
same,outcome,[17],inactive
